# Test results taken from PubChem BioAssay (NCATS).
# Several values for one entry are separate records, joined by “and”; a condition that tells them apart may be missing. Equal values may be shown once. Results filed as inconclusive are left out. Entries that show only a call come without a potency. A structure can be active in one record and inactive in another. Activity calls are given as the source filed them. Unless noted, calls follow the shape of the dose curve; as a rule, active = well fitted curve in the direction sought with a large enough effect; inconclusive = small, poorly fitted or top-dose-only effect, or another doubt; inactive = no such curve, though single readings can be large; an effect the other way counts as inactive or inconclusive.
# Columns and labels:
# WaGa = test: qHTS assay to identify novel small-molecules to repurpose for Merkel cell carcinoma treatment (AID 1296009); conditions: MCC and control cell lines, CellTiter-Glo viability, 72 h; series mostly up to 46 µM; also: nearly all actives have a fitted effect of over 60% in size; also: potency is read from the fitted curve at half-maximal effect
# Outline: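 72 hr, 37 degree celsius; NPC 8-pt / MIPE 11-pt dose response; compound pinned in DMSO; CellTiter-Glo, 10 min RT, luminescence; normalized to no-cell and DMSO controls.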
# C33A = test: Primary qHTS to identify gynecologic anti-cancer compounds using libraries of approved drugs and bioactive compounds (AID 1345084); conditions: Gynecologic cancer cell panel viability, ATPlite luminescence, 48 h; series mostly up to 57.5 µM; also: nearly all actives have a fitted effect of over 55% in size; also: potency is read from the fitted curve at half-maximal effect
# Outline: (§1)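 Measured: luminescence after ATPlite addition (15 min, RT). Exposure: 48 h, 37 C, 5% CO2.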
# CAOV3 = test: as above; conditions: Gynecologic cancer cell panel viability, ATPlite luminescence, 48 h; series mostly up to 57.5 µM
# Outline: as §1
# CASKI = test: as above; conditions: Gynecologic cancer cell panel viability, ATPlite luminescence, 48 h; series mostly up to 57.5 µM
# Outline: as §1
# Es-2 = test: as above; conditions: Gynecologic cancer cell panel viability, ATPlite luminescence, 48 h; series mostly up to 57.5 µM
# Outline: as §1
# HeLa = test: as above; conditions: Gynecologic cancer cell panel viability, ATPlite luminescence, 48 h; series mostly up to 57.5 µM
# Outline: as §1
# Hek293T = test: as above; conditions: Gynecologic cancer cell panel viability, ATPlite luminescence, 48 h, control line for the selectivity index; series mostly up to 57.5 µM
# Outline: as §1
# JEG-3 = test: as above; conditions: Gynecologic cancer cell panel viability, ATPlite luminescence, 48 h; series mostly up to 57.5 µM
# Outline: as §1
# OV90 = test: as above; conditions: Gynecologic cancer cell panel viability, ATPlite luminescence, 48 h; series mostly up to 57.5 µM
# Outline: as §1
# PA-1 = test: as above; conditions: Gynecologic cancer cell panel viability, ATPlite luminescence, 48 h; series mostly up to 57.5 µM
# Outline: as §1
# Tov-21-G = test: as above; conditions: Gynecologic cancer cell panel viability, ATPlite luminescence, 48 h; series mostly up to 57.5 µM
# Outline: as §1
# Tov112D = test: as above; conditions: Gynecologic cancer cell panel viability, ATPlite luminescence, 48 h; series mostly up to 57.5 µM
# Outline: as §1
# [1] = Drug repurposing screens with cells derived from glioblastoma tumor samples (AID 1345199); conditions: GBM patient neurospheres viability, ATP luminescence, 48 h; also: nearly all actives have a fitted effect of over 40% in size; also: potency is read from the fitted curve at half-maximal effect
# Outline: (§2)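 Four patient lines of CD133+ GBM neurospheres were screened at several concentrations; hits were retested in those lines plus three slower-growing GBM lines, using 48-hour treatment and ATP-based viability.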
# astro = test: as above; conditions: viability, ATP luminescence, 48 h; series mostly up to 45.9 µM
# Outline: as §2
# SKOV3 = test: Primary qHTS to identify gynecologic anti-cancer compounds using libraries of approved drugs and bioactive compounds (AID 1345084); conditions: Gynecologic cancer cell panel viability, ATPlite luminescence, 48 h; series mostly up to 57.5 µM; also: nearly all actives have a fitted effect of over 55% in size; also: potency is read from the fitted curve at half-maximal effect
# Outline: as §1
# [2] = target: Nuclear receptor subfamily 1 group I member 2 (Rattus norvegicus) (UniProt Q9R1A7); test: qHTS assay for small molecule activators of the rat pregnane X receptor (rPXR) signaling pathway (AID 651751; call rule not given here); conditions: rPXR reporter cells, luciferase (One-Glo), 24 h
# [3] = qHTS assay for small molecule activators of the human pregnane X receptor (PXR) signaling pathway (AID 720659; call rule not given here)
# [4] = at 45.9 µM (top of the series), tumour line B
# [5] = at 45.9 µM (top of the series), tumour line D
# [6] = at 46.1 µM (top of the series), tumour line C
# [7] = at 46 µM (top of the series), tumour line A
# [8] = at 20 µM (top of the series), tumour line C
# [9] = at 21.2 µM (top of the series), tumour line B
# [10] = at 21.2 µM (top of the series), tumour line D
# Nuclear receptor subfamily 1 group I member 2 (Rattus norvegicus), sequence (Q9R1A7 whole entry, looked up): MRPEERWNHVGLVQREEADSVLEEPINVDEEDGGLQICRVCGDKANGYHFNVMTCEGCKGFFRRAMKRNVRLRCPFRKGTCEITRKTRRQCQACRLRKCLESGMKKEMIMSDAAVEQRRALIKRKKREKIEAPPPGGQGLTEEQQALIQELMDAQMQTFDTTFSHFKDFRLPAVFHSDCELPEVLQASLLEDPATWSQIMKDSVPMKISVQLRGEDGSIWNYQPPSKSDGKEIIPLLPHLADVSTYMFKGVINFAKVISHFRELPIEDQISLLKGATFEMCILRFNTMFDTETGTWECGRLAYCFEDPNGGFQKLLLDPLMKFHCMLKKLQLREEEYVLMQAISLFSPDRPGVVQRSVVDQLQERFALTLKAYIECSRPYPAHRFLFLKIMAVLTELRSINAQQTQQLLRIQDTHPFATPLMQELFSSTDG
smiles,measurement,setting,value
Cc1ccc(C(C)C)cc2c(C)ccc1-2,Potency,WaGa,inactive
same,Potency,C33A,inactive
same,Potency,CAOV3,inactive
same,Potency,CASKI,inactive
same,Potency,Es-2,inactive
same,Potency,HeLa,inactive
same,Potency,Hek293T,inactive
same,Potency,JEG-3,inactive
same,Potency,OV90,inactive
same,Potency,PA-1,inactive
same,Potency,Tov-21-G,inactive
same,Potency,Tov112D,inactive
same,"activity, negative = cell killing",[1]; [4],-9% (inactive)
same,"activity, negative = cell killing",[1]; [5],5.15% (inactive)
same,"activity, negative = cell killing",[1]; [6],-3.49% (inactive)
same,Potency,astro,inactive
NC(=O)N/N=C/c1ccc([N+](=O)[O-])o1,Potency,WaGa,38.6 µM (active)
same,Potency,C33A,inactive
same,Potency,CAOV3,inactive
same,Potency,CASKI,inactive
same,Potency,Es-2,31.6 µM (active) and inactive
same,Potency,HeLa,31.6 µM (active)
same,Potency,Hek293T,inactive
same,Potency,OV90,inactive
same,Potency,PA-1,inactive
same,Potency,SKOV3,14.1 µM (active) and inactive
same,Potency,Tov-21-G,39.8 µM (active) and inactive
same,Potency,Tov112D,inactive
same,"activity, negative = cell killing",[1]; [4],2.52% (inactive)
same,"activity, negative = cell killing",[1]; [5],-11.8% (inactive)
same,"activity, negative = cell killing",[1]; [7],-13.9% (inactive)
same,"activity, negative = cell killing",[1]; [6],14.2% (inactive)
same,Potency,astro,inactive
same,max response,[2],-8.95% (inactive) and -7.82% (inactive)
same,outcome,[3],inactive
O=C(O)c1ccccn1,Potency,WaGa,inactive
same,Potency,C33A,inactive
same,Potency,CAOV3,inactive
same,Potency,CASKI,inactive
same,Potency,Es-2,inactive
same,Potency,HeLa,inactive
same,Potency,Hek293T,inactive
same,Potency,JEG-3,inactive
same,Potency,OV90,inactive
same,Potency,PA-1,inactive
same,Potency,Tov-21-G,inactive
same,Potency,Tov112D,inactive
same,"activity, negative = cell killing",[1]; [4],-12% (inactive)
same,"activity, negative = cell killing",[1]; [5],-3.68% (inactive)
same,"activity, negative = cell killing",[1]; [7],-22.3% (inactive)
same,"activity, negative = cell killing",[1]; [6],1.95% (inactive)
same,Potency,astro,inactive
CCCCN(CCCC)CC(O)c1cc(Cl)cc2c1-c1ccc(Cl)cc1/C2=C/c1ccc(Cl)cc1 (centres undefined),Potency,WaGa,inactive
same,Potency,C33A,inactive
same,Potency,CAOV3,inactive
same,Potency,CASKI,inactive
same,Potency,Es-2,inactive
same,Potency,HeLa,inactive
same,Potency,Hek293T,inactive
same,Potency,JEG-3,inactive
same,Potency,PA-1,inactive
same,Potency,Tov-21-G,inactive
same,Potency,Tov112D,inactive
same,Potency,astro,inactive
CC(C)(C)NCC(O)COc1ccc(NC(=O)NC2CCCCC2)cc1 (centres undefined),Potency,WaGa,inactive
same,Potency,C33A,inactive
same,Potency,CAOV3,inactive
same,Potency,CASKI,inactive
same,Potency,Es-2,inactive
same,Potency,HeLa,inactive
same,Potency,Hek293T,inactive
same,Potency,JEG-3,inactive
same,Potency,OV90,inactive
same,Potency,PA-1,inactive
same,Potency,SKOV3,inactive
same,Potency,Tov-21-G,inactive
same,Potency,Tov112D,inactive
same,"activity, negative = cell killing",[1]; [4],-25.7% (inactive)
same,Potency,[1]; tumour line A,31.6 µM (active)
same,Potency,astro,inactive
CN(C)CCCO[C@@H]1[C@H]2OC(C)(C)O[C@H]2O[C@@H]1C(O)CO (some centres undefined),Potency,WaGa,inactive
same,Potency,C33A,inactive
same,Potency,CAOV3,inactive
same,Potency,CASKI,inactive
same,Potency,Es-2,inactive
same,Potency,HeLa,inactive
same,Potency,JEG-3,inactive
same,Potency,OV90,inactive
same,Potency,PA-1,inactive
same,Potency,SKOV3,inactive
same,Potency,Tov-21-G,inactive
same,Potency,Tov112D,inactive
same,"activity, negative = cell killing",[1]; [4],-1.76% (inactive)
same,"activity, negative = cell killing",[1]; [5],-18.3% (inactive)
same,"activity, negative = cell killing",[1]; [6],-10.9% (inactive)
same,Potency,astro,inactive
CC(=O)c1ccc2c(c1)N(CCCN(C)C)c1ccccc1S2,Potency,WaGa,26.6 µM (active)
same,Potency,C33A,inactive
same,Potency,CAOV3,inactive
same,Potency,CASKI,inactive
same,Potency,Es-2,inactive
same,Potency,Hek293T,inactive
same,Potency,JEG-3,inactive
same,Potency,PA-1,inactive
same,Potency,Tov-21-G,inactive
same,Potency,Tov112D,inactive
same,"activity, negative = cell killing",[1]; [8],-20.2% (inactive)
same,"activity, negative = cell killing",[1]; [9],-19.6% (inactive)
same,Potency,[1]; tumour line A,10 µM (active)
same,Potency,astro,inactive
CC(C)c1c(C(=O)Nc2ccccc2)c(-c2ccccc2)c(-c2ccc(F)cc2)n1CC[C@@H](O)C[C@@H](O)CC(=O)O,Potency,WaGa,7.5 µM (active)
same,Potency,C33A,inactive
same,Potency,CAOV3,inactive
same,Potency,CASKI,inactive
same,Potency,Es-2,inactive
same,Potency,HeLa,inactive
same,Potency,Hek293T,inactive
same,Potency,JEG-3,inactive
same,Potency,OV90,inactive
same,Potency,SKOV3,inactive
same,Potency,Tov-21-G,inactive
same,Potency,Tov112D,inactive
same,Potency,astro,11.2 µM (active)
[O-][n+]1cccc(CO)c1,Potency,WaGa,inactive
same,Potency,C33A,inactive
same,Potency,CAOV3,inactive
same,Potency,CASKI,inactive
same,Potency,Es-2,inactive
same,Potency,HeLa,inactive
same,Potency,Hek293T,inactive
same,Potency,JEG-3,inactive
same,Potency,OV90,inactive
same,Potency,PA-1,inactive
same,Potency,Tov-21-G,inactive
same,Potency,Tov112D,inactive
same,"activity, negative = cell killing",[1]; [4],-6.72% (inactive)
same,"activity, negative = cell killing",[1]; [5],-10.2% (inactive)
same,"activity, negative = cell killing",[1]; [7],-20.8% (inactive)
same,"activity, negative = cell killing",[1]; [6],-13.8% (inactive)
same,Potency,astro,inactive
CC(CN(C)C)CN1c2ccccc2CCc2ccccc21 (centres undefined),Potency,WaGa,inactive
same,Potency,C33A,inactive
same,Potency,CAOV3,inactive
same,Potency,Es-2,inactive
same,Potency,HeLa,inactive
same,Potency,Hek293T,inactive
same,Potency,JEG-3,inactive
same,Potency,PA-1,inactive
same,Potency,SKOV3,inactive
same,Potency,Tov-21-G,inactive
same,Potency,Tov112D,inactive
same,"activity, negative = cell killing",[1]; [8],-0.604% (inactive)
same,"activity, negative = cell killing",[1]; [9],-19% (inactive)
same,Potency,[1]; tumour line A,6.31 µM (active)
same,Potency,astro,inactive
C#CCN(C)Cc1ccccc1,Potency,WaGa,inactive
same,Potency,C33A,inactive
same,Potency,CAOV3,inactive
same,Potency,CASKI,inactive
same,Potency,Es-2,inactive
same,Potency,HeLa,inactive
same,Potency,Hek293T,inactive
same,Potency,JEG-3,inactive
same,Potency,OV90,inactive
same,Potency,PA-1,inactive
same,Potency,SKOV3,inactive
same,Potency,Tov-21-G,inactive
same,Potency,Tov112D,inactive
same,Potency,astro,inactive
C/C(=C(\CCOP(=O)(O)O)SC(=O)c1ccccc1)N(C=O)Cc1cnc(C)nc1N,"activity change, negative = cytotoxicity",WaGa,24.3% [at 4.84 µM] (inactive)
same,"activity change, negative = cytotoxicity",C33A,4.02% [at 6.55 µM] (inactive)
same,"activity change, negative = cytotoxicity",CAOV3,-0.0932% [at 6.55 µM] (inactive)
same,"activity change, negative = cytotoxicity",CASKI,2.61% [at 6.55 µM] (inactive)
same,"activity change, negative = cytotoxicity",Es-2,-4.63% [at 6.55 µM] (inactive)
same,"activity change, negative = cytotoxicity",HeLa,3.42% [at 6.55 µM] (inactive)
same,"activity change, negative = cytotoxicity",Hek293T,-6.19% [at 6.55 µM] (inactive)
same,"activity change, negative = cytotoxicity",JEG-3,-14.5% [at 6.55 µM] (inactive)
same,"activity change, negative = cytotoxicity",PA-1,12.8% [at 6.55 µM] (inactive)
same,"activity change, negative = cytotoxicity",SKOV3,16.3% [at 6.55 µM] (inactive)
same,"activity change, negative = cytotoxicity",Tov-21-G,4.62% [at 6.55 µM] (inactive)
same,"activity change, negative = cytotoxicity",Tov112D,5.69% [at 6.55 µM] (inactive)
same,"activity, negative = cell killing",[1]; [8],-2.37% (inactive)
same,"activity, negative = cell killing",[1]; [9],1.9% (inactive)
same,"activity, negative = cell killing",[1]; [10],-14.8% (inactive)
same,"activity, negative = cell killing","[1]; at 21.3 µM (top of the series), tumour line A",-14% (inactive)
same,Potency,astro,inactive
CO/N=C(\C(=O)N[C@@H]1C(=O)N2C(C(=O)O)=C(CSc3nc(=O)c(O)nn3C)CS[C@H]12)c1csc(N)n1,Potency,WaGa,inactive
same,Potency,C33A,inactive
same,Potency,CASKI,inactive
same,Potency,Es-2,inactive
same,Potency,HeLa,inactive
same,Potency,Hek293T,inactive
same,Potency,JEG-3,inactive
same,Potency,OV90,inactive
same,Potency,PA-1,inactive
same,Potency,SKOV3,inactive
same,Potency,Tov-21-G,inactive
same,Potency,Tov112D,inactive
same,"activity, negative = cell killing",[1]; [4],-2.24% (inactive)
same,"activity, negative = cell killing",[1]; [5],-10.7% (inactive)
same,"activity, negative = cell killing",[1]; [7],-24.8% (inactive)
same,"activity, negative = cell killing",[1]; [6],-11.4% (inactive)
same,Potency,astro,inactive
CC(COc1ccccc1)NC(C)C(O)c1ccc(O)cc1 (centres undefined),Potency,WaGa,inactive
same,Potency,C33A,inactive
same,Potency,CASKI,inactive
same,Potency,Es-2,inactive
same,Potency,HeLa,inactive
same,Potency,Hek293T,inactive
same,Potency,JEG-3,inactive
same,Potency,OV90,inactive
same,Potency,PA-1,inactive
same,Potency,SKOV3,inactive
same,Potency,Tov-21-G,inactive
same,Potency,Tov112D,inactive
same,"activity, negative = cell killing",[1]; [8],-3.58% (inactive)
same,"activity, negative = cell killing",[1]; [9],-2.68% (inactive)
same,"activity, negative = cell killing",[1]; [10],-14.2% (inactive)
same,Potency,astro,inactive
